Consider eight sequences from PMC7862700, “An all-to-all approach to the identification of sequence-specific readers for epigenetic DNA modifications on cytosine”.

Test in all cases: DAPPL (digital affinity profiling via proximity ligation, sequencing); 10 mM Tris-HCl pH 7.5, 50 mM NaCl, 1 mM DTT, 4% glycerol, room temperature, 30 min; GST-TFs on glutathione beads, 16-mer random dsDNA library, 0.1% formaldehyde crosslink after washing; high values mean tight binding
Conditions in all cases: protein: recombinant; tags: N-terminal GST; dsDNA, one strand shown

Assay [1] has as its target T1, ERF (Homo sapiens, UniProt P50548 1-548).
T1 sequence: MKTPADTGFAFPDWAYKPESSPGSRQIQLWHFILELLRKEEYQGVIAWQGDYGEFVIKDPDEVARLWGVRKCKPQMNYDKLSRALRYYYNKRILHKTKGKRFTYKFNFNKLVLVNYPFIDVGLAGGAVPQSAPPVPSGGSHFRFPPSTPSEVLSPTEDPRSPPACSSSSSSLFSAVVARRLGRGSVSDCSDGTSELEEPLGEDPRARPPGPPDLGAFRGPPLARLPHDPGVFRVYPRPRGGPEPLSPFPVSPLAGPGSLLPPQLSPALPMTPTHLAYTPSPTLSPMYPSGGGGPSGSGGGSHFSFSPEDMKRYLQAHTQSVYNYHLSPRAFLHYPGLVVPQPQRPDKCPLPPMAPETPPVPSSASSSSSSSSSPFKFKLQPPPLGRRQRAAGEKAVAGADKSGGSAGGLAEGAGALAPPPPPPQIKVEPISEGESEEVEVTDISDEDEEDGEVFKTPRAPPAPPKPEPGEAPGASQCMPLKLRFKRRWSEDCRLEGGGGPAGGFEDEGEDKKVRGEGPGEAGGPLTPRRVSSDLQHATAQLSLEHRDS
The procedure, abridged:
(§1)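 Binding signal is each hexamer's read frequency for a factor divided by its frequency in the tag-only sample. The factors were GST-fused human transcription factors from yeast, captured on glutathione beads, DNA-barcoded and pooled with that sample. Pools were incubated with 200 nmole of a random double-stranded 16-mer DNA library in Tris/NaCl/DTT/glycerol buffer at room temperature for 30 min, then washed, crosslinked with 0.1% formaldehyde, proximity-ligated with BsaI/T4 ligase (1 h, 37 °C), PCR-amplified and sequenced on an Illumina NextSeq500.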

Assay [2] has as its target T2, ETV3L (Homo sapiens, UniProt Q6ZN32 1-361).
T2 sequence: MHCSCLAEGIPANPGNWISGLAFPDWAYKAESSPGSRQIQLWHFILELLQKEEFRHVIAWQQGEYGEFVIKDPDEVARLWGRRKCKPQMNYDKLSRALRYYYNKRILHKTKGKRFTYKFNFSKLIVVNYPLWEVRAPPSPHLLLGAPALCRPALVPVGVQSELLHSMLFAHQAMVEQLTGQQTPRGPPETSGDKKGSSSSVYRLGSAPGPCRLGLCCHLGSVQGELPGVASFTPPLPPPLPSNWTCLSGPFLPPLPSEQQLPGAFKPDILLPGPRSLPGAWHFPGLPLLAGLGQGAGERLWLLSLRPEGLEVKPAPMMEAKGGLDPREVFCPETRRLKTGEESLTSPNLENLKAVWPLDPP
The essentials: as §1

Assay [3] addresses T3, ETS2 (Homo sapiens, UniProt P15036 1-469).
T3 sequence: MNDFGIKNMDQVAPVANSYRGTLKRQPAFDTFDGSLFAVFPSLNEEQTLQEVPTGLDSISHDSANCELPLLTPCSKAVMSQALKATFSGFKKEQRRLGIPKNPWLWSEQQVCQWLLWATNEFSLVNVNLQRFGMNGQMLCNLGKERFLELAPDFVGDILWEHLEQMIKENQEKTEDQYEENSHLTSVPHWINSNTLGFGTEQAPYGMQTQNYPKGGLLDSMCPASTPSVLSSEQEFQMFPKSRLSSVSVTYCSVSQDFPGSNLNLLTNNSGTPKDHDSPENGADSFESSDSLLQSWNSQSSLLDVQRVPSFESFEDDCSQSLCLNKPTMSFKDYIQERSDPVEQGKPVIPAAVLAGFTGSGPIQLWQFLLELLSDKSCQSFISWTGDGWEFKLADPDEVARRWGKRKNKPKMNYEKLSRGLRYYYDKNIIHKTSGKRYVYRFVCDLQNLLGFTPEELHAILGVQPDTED
The procedure, abridged:
as §1

The target in assay [4] is T4, SPDEF (Homo sapiens, UniProt O95238 1-335).
T4 sequence: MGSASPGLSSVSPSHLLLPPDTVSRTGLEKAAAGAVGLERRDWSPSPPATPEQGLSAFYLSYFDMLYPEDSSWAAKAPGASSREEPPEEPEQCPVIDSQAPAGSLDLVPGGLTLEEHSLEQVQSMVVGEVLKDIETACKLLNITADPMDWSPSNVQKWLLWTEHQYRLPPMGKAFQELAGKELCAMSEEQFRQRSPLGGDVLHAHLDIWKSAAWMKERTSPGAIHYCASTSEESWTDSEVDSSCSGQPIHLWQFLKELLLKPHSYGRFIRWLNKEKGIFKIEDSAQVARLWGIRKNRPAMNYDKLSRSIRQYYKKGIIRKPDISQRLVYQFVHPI
The procedure, abridged:
as §1

Assay [5] deals with T5, ETV7 (Homo sapiens, UniProt Q9Y603 1-341).
T5 sequence: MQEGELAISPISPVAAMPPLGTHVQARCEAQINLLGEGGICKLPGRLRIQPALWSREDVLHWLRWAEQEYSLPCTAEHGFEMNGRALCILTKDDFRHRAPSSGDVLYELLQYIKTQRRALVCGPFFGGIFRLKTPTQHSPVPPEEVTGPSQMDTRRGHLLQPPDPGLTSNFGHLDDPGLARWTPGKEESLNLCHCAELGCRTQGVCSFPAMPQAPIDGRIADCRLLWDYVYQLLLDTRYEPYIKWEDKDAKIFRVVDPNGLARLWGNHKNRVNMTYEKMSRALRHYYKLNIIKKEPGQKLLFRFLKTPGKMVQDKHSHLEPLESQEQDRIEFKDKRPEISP
The essentials:
as §1

In assay [6] the target is T6, ELF5 (Homo sapiens, UniProt Q9UKW6-2 1-255).
T6 sequence: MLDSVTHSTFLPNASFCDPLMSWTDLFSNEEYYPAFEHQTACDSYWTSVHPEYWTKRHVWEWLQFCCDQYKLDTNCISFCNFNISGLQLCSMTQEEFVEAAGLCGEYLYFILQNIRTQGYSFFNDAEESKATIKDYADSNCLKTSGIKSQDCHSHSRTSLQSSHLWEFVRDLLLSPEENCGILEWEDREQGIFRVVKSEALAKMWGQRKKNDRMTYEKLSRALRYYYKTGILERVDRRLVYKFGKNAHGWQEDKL
The essentials:
as §1

Assay [7] concerns the target T7, ETV3 (Homo sapiens, UniProt P41162-2 1-143).
T7 sequence: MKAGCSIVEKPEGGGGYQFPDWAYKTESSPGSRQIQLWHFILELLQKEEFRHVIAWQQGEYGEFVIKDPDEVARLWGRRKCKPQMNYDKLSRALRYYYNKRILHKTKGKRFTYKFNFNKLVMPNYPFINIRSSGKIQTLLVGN
The essentials:
as §1

Assay [8] has as its target ETV6 (Homo sapiens, UniProt P41212 1-452). The essentials:
as §1

ETV6, sequence (P41212 whole entry): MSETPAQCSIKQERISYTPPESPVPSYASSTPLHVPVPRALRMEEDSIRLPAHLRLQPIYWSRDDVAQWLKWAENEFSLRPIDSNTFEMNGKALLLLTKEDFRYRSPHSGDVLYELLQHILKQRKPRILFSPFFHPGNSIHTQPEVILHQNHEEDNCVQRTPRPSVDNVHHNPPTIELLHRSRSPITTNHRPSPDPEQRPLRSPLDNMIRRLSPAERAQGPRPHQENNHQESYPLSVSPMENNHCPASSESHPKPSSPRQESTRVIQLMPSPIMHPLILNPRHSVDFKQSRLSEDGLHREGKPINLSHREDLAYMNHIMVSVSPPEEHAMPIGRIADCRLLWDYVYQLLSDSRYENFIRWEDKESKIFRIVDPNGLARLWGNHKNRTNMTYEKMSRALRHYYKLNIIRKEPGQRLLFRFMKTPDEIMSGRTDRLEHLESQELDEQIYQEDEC

Regarding ACACTA, the binding signal in assay [1] was 1.15 fold enrichment (6-mer frequency, TF over GST control); in assay [2] it was 1.18 fold enrichment (6-mer frequency, TF over GST control); in assay [3], 1.1 fold enrichment (6-mer frequency, TF over GST control); in assay [4], 1.09 fold enrichment (6-mer frequency, TF over GST control); in assay [5], 1.15 fold enrichment (6-mer frequency, TF over GST control); in assay [6] it was 1.09 fold enrichment (6-mer frequency, TF over GST control). Also, the binding signal in assay [7] was 1.12 fold enrichment (6-mer frequency, TF over GST control); in assay [8], 1.21 fold enrichment (6-mer frequency, TF over GST control).

As to ATTCAG, the binding signal was 1.15 fold enrichment (6-mer frequency, TF over GST control) in assay [1]; 1.2 fold enrichment (6-mer frequency, TF over GST control) in assay [2]; 1.14 fold enrichment (6-mer frequency, TF over GST control) in assay [3]; 1.05 fold enrichment (6-mer frequency, TF over GST control) in assay [4]; 1.02 fold enrichment (6-mer frequency, TF over GST control) in assay [5]; 1.08 fold enrichment (6-mer frequency, TF over GST control) in assay [6]. Also, the binding signal in assay [7] is 1.12 fold enrichment (6-mer frequency, TF over GST control); in assay [8] it was 1.02 fold enrichment (6-mer frequency, TF over GST control).

Regarding ACAAGC, the binding signal is 1.15 fold enrichment (6-mer frequency, TF over GST control) in assay [1]; 1.11 fold enrichment (6-mer frequency, TF over GST control) in assay [2]; 1.18 fold enrichment (6-mer frequency, TF over GST control) in assay [3]; 1 fold enrichment (6-mer frequency, TF over GST control) in assay [4]; 1.01 fold enrichment (6-mer frequency, TF over GST control) in assay [5]; 1.02 fold enrichment (6-mer frequency, TF over GST control) in assay [6]. The binding signal was 1.13 fold enrichment (6-mer frequency, TF over GST control) in assay [7] and 1.09 fold enrichment (6-mer frequency, TF over GST control) in assay [8].

Regarding ATCTGA, the binding signal in assay [1] is 1.2 fold enrichment (6-mer frequency, TF over GST control); in assay [2], 1.19 fold enrichment (6-mer frequency, TF over GST control); in assay [3], 1.17 fold enrichment (6-mer frequency, TF over GST control); in assay [4], 1.1 fold enrichment (6-mer frequency, TF over GST control); in assay [5], 1.04 fold enrichment (6-mer frequency, TF over GST control); in assay [6], 1.08 fold enrichment (6-mer frequency, TF over GST control). The binding signal in assay [7] is 1.06 fold enrichment (6-mer frequency, TF over GST control); in assay [8], 1.13 fold enrichment (6-mer frequency, TF over GST control).

As for TCATCG, the binding signal was 1.06 fold enrichment (6-mer frequency, TF over GST control) in assay [1] and 1.08 fold enrichment (6-mer frequency, TF over GST control) in assay [2].

Turning to ACGGCT, the binding signal in assay [1] was 1.16 fold enrichment (6-mer frequency, TF over GST control); in assay [2] it was 1.23 fold enrichment (6-mer frequency, TF over GST control); in assay [3] it was 1.19 fold enrichment (6-mer frequency, TF over GST control); in assay [4] it was 1.18 fold enrichment (6-mer frequency, TF over GST control); in assay [5] it was 1.03 fold enrichment (6-mer frequency, TF over GST control); in assay [6] it was 1.07 fold enrichment (6-mer frequency, TF over GST control). Also, the binding signal in assay [7] was 1.11 fold enrichment (6-mer frequency, TF over GST control); in assay [8] it was 1.16 fold enrichment (6-mer frequency, TF over GST control).

As for TGTTCG, the binding signal in assay [1] is 1.2 fold enrichment (6-mer frequency, TF over GST control); in assay [2], 1.01 fold enrichment (6-mer frequency, TF over GST control); in assay [3], 1.15 fold enrichment (6-mer frequency, TF over GST control); in assay [4], 1.03 fold enrichment (6-mer frequency, TF over GST control); in assay [5], 1.15 fold enrichment (6-mer frequency, TF over GST control); in assay [6] it was 1.03 fold enrichment (6-mer frequency, TF over GST control). For the same sequence, in assay [7], the binding signal is 1.01 fold enrichment (6-mer frequency, TF over GST control).

In the case of ATAATT, the binding signal was 1.33 fold enrichment (6-mer frequency, TF over GST control) in assay [1]; 1.4 fold enrichment (6-mer frequency, TF over GST control) in assay [2]; 1.31 fold enrichment (6-mer frequency, TF over GST control) in assay [3]; 1.23 fold enrichment (6-mer frequency, TF over GST control) in assay [4]; 1.31 fold enrichment (6-mer frequency, TF over GST control) in assay [5]; 1.31 fold enrichment (6-mer frequency, TF over GST control) in assay [6]. Besides, the binding signal in assay [7] is 1.32 fold enrichment (6-mer frequency, TF over GST control); in assay [8], 1.45 fold enrichment (6-mer frequency, TF over GST control).
